Compounds with a hit are over-represented: about 18% of the library has one in this group of screens.
Six1-Eya2 inh = Six1/Eya2 interaction inhibition. activity change, % (no concentration beside the values). AID 651725. Q15475+O00167. hit rate 0.56% among 360,000. AlphaScreen GST-Six1/His-Eya2 binding, biochemical; stronger effect = lower value; in the data active = activity change below about -65%; inconclusive = mostly about -30% to -63%
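Six1/Eya2 binding was read as AlphaScreen signal after compounds were pinned into GST-Six1 plus His-tagged Eya2 (5X stock 250/500 nM) in pH 8.0 Tris/NaCl/TCEP buffer, beads added, then incubated 1 h, 37 C, dark.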
CtBP-E1A blk = CtBP/E1A binding inhibition; AlphaScreen GST-E1A/His-CtBP binding, 1536-well; stronger effect = lower value; activity change, % (concentration not given with the values); hit rate 0.49% among 340,000; in the data active = activity change below about -65%; inconclusive = mostly about -30% to -63%
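Steps: dispense buffer (Tris pH 8.0, NaCl 300 mM, TCEP 1 mM, BSA, Tween 20); add 5X protein mix (GST-E1A, His-CtBP, 125 nM each); pin 23 nL compound; 2 h at 37 °C, dark; add 5X beads (50 ug/mL); 1 h; read.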
TDP1 cell CPT = growth inhibition of DT40 Tdp1-/-;hTDP1 cells with camptothecin (screen for TDP1 inhibitors) | Potency, µM (top dose mostly 46.2 µM), for inactives: at the top dose activity change, negative = growth inhibition, hits mostly inhibitors | chicken DT40 Tdp1-/-;hTDP1 cells + 20 nM CPT, ATP luminescence, 48 h | hit rate 12% among 420,000; note: potency is the fitted concentration of half-maximal effect; nearly all actives have a fitted effect of over 55% in size
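Cell growth measured by CellTiter-Glo luminescence after a minimum 48 h, 37 C compound exposure with 20 nM CPT in Tdp1-knockout DT40 cells stably expressing hTDP1, seeded 400/well; qHTS titration format.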
IL-1B inflam inh = blocks inflammasome-driven IL-1 beta release. THP-1 LPS/ATP IL-1B secretion, AlphaLISA, 16 h; stronger effect = lower value. activity change, % at 57.5 µM. hit rate 4.7% among 360,000. AID 743279; in the data active = activity change below about -50%; inconclusive = mostly about -30% to -49%
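Secreted IL-1B measured by AlphaLISA bead assay after 16 h compound exposure of THP-1 cells; compounds (final up to 57.5 uM) added 1 h before LPS (250 ng/mL) and ATP (1.25 mM) stimulation; lower signal means less secretion.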
DT40 TDP1 no CPT = qHTS for Inhibitors of human tyrosyl-DNA phosphodiesterase 1 (TDP1): qHTS in cells in absence of CPT | DT40 Tdp1-/- hTDP1 cells, no CPT, ATP luminescence, 48 h | Potency, µM (highest dose often 46.2 µM), for inactives: at the top dose activity change, negative = growth inhibition, usual class: inhibitors | hit rate 15% among 420,000; note: potency is the fitted concentration of half-maximal effect; nearly all actives have a fitted effect of over 55% in size
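Chicken DT40 Tdp1-/- cells complemented with human TDP1, screened without camptothecin (DMSO vehicle only), 400 cells/well. Compounds pin-transferred, cells incubated at 37 °C for at least 48 hr. Growth read as ATP-dependent luminescence (CellTiter-Glo, 30 min at RT).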
TDP1 block = blocks human tyrosyl-DNA phosphodiesterase 1; Q9NUW8; recombinant TDP1, AlphaScreen DNA substrate cleavage; Potency, µM (top dose mostly 130 µM), for inactives: at the top dose activity change, negative = inhibition, hits mostly inhibitors; hit rate 0.28% among 350,000; note: potency is the fitted concentration of half-maximal effect; nearly all actives have a fitted effect of over 40% in size
Target sequence (Q9NUW8 whole entry, looked up): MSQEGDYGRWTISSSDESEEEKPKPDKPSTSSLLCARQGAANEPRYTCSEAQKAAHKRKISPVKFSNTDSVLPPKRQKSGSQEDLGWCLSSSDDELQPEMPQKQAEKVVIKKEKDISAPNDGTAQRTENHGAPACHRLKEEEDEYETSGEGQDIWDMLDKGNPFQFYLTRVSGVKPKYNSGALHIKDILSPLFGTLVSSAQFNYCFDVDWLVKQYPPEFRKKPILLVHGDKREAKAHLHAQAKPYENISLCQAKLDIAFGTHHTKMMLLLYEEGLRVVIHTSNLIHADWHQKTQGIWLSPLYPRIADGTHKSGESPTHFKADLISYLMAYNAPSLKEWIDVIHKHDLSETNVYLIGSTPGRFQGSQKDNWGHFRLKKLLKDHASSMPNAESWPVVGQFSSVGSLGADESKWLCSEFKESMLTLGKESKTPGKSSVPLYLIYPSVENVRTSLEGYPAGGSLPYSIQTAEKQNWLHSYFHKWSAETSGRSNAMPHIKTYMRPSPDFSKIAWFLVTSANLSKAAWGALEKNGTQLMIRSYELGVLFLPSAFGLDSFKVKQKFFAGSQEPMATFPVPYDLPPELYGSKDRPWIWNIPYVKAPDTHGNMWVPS
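Enzyme-compound mixtures sat 15 min at room temperature, followed by a 5 min reaction with 15 nM final substrate and 10 min with AlphaScreen beads. Recombinant human Tdp1 was used at 1 nM final.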
Numbers without * were called inactive; ? = inconclusive; nt = no result given; [ ] = dose if it differs, or a comment. Unless noted, calls come from the whole dose curve; as a rule, active = well fitted curve in the direction sought with a large enough effect; inconclusive = small, poorly fitted or top-dose-only effect, or another doubt; inactive = no such curve, though single readings can be large; an effect the other way counts as inactive or inconclusive. % is set by controls: 0 for no effect and ±100 for the full control effect.

SMILES | Six1-Eya2 inh | CtBP-E1A blk | TDP1 cell CPT | IL-1B inflam inh | DT40 TDP1 no CPT | TDP1 block
CCCNC(=O)c1oc2ccc3c(c2c1C)C(=O)CC(C)(C)O3 | -3 | 3 | -17% | ? | ? | 5%
O=C(NCc1ccccc1Cl)C1CCCN1C(=O)NC1CCCCC1 (stereo not drawn) | -3 | 10 | -3% | 0 | 2% | nt
CCNC(=O)Nc1ccc2c(c1)c(=O)n(C)n2CC=C(C)C | 9 | -20 | -18% | 12 | -5% | nt
CC(C)(CO)[C@@H](O)C(=O)NCCC(=O)O | 8 | 12 | -4% | 3 | 11% | nt
Cc1ccc(C)c(S(=O)(=O)N2CCN(C(=O)CCCc3c[nH]c4ccccc34)CC2)c1 | -20 | -2 | ? | ? | 23µM* | nt
O=C(Nc1nnc(-c2ccco2)o1)c1ccc2ccccc2c1 | -18 | -19 | ? | -2 | 21µM* | 8%
CCc1ccccc1NC(=O)CC(O)(C(=O)OC)C(F)(F)F (stereo not drawn) | 2 | 4 | -8% | 20 | -2% | -2%
CCOC(=O)c1sc2nc(CC(C)C)c3c(c2c1N)CCC3 | 18 | 0 | 0% | 1 | -16% | 0%
COc1cccc2cc(/C(=N/O)c3ccc(Br)cc3)oc12 | -1 | nt | ? | -6 | ? | -3%
COc1ccc(C)cc1NC(=O)C(NS(=O)(=O)c1cccc2nsnc12)c1ccccc1 (stereo not drawn) | nt | nt | ? | nt | ? | 2%
Cc1noc(N)c1C(=O)Nc1ccccc1F | 7 | 9 | -3% | 51 | 9% | -1%
CN(C)c1ccc(N=Nc2ccccc2C(=O)OCC(=O)N2CCCCCC2)cc1 | -74* | -66* | ? | -26 | ? | 11%
CCOC(=O)C1=C(C)c2ccccc2OC1(CC)C(=O)OCC (stereo not drawn) | 21 | 1 | ? | 6 | ? | -6%[56.1 µM]
Cc1cc(C)c(S(=O)(=O)Nc2nnc(C(C)C)s2)c(C)c1 | -6 | nt | 0% | 16 | -18% | nt
Cc1nc(N)sc1-c1nnc(SCC(=O)Nc2ccccc2C(F)(F)F)n1C | -2 | 2 | -10% | -3 | -5% | 3%
CCn1c(C)nc2cc(C(=O)N/N=C(\C)c3ccc(OC)cc3O)ccc21 | -29 | -22 | 9.2µM* | 123 | 10µM* | 0%
Cc1cc(-c2ccccc2)nc(N(C)NC(=O)c2ccc(Cl)cc2)c1S(C)(=O)=O | -1 | 0 | 15µM* | -27 | 21µM* | 2%
Cc1cc(NC(=O)c2ccco2)sc1C | -6 | -7 | ? | -8 | ? | 3%
N#CC(C(=O)c1ccco1)c1ccccn1 (stereo not drawn) | -4 | 5 | 23% | ? | 0% | 0%
COCCOC(=O)C1=C(C)Nc2nc(C)nn2C1c1ccc(F)cc1 (stereo not drawn) | 3 | -1 | 10% | -11 | -15% | -4%
Cc1ccccc1NC(=O)c1c(NC(=O)C(F)(F)F)sc2c1CCCCC2 | nt | nt | 3.7µM* | nt | 2.9µM* | -6%[12.3 µM]
CCOc1[nH]c(/N=C/c2ccccc2)c(C#N)c1C#N | nt | nt | 6.3µM* | nt | -25% | 0%
COc1ccc(OC[C@@H](CO)OC)cc1 | nt | nt | nt | nt | nt | 2%[21 µM]
COc1ccc(OC)c(Nc2cc(C(=O)NCCCN3CCOCC3)c3ccccc3n2)c1 | -9 | -2 | ? | -63* | 23µM* | 6%
CC(=O)SC1CC(=O)N(c2ccc(C(C)(C)C)cc2)C1=O (stereo not drawn) | 4 | -4 | 3.3µM* | -4 | 8.2µM* | 4%
SMILES | Six1-Eya2 inh | CtBP-E1A blk | TDP1 cell CPT | IL-1B inflam inh | DT40 TDP1 no CPT | TDP1 block
O=C(NCc1ccc(Cl)cc1)c1cc(=O)[nH]c2ccc(S(=O)(=O)N3CCOCC3)cc12 | -3 | 10 | -2% | 31 | -7% | 0%
CCOc1ccc(CC(=O)NC2CC(=O)N(c3ccc4c(c3)OCCO4)C2)cc1 (stereo not drawn) | nt | nt | 5% | nt | 5% | -3%
CC(=O)N1CCN(C(=O)c2cc3ccccc3o2)CC1 | 7 | 1 | 7% | -4 | -11% | -6%
CC(=O)N1CCc2cc(NC(=O)C3(C)CCN3Cc3ccccc3OC(F)F)ccc21 (stereo not drawn) | -9 | 3 | 26µM* | -9 | 18µM* | nt
Cc1ccccc1-c1nc(CS(=O)(=O)CC(=O)Nc2cc(F)ccc2F)c(C)o1 | -4 | -1 | ? | 17 | 21µM* | 0%
Cc1cc(NS(=O)(=O)c2ccc(NC(=O)/C=C/c3ccc(C)o3)cc2)nc(C)n1 | -29 | nt | 15µM* | 8 | 18µM* | -14%
COc1ccc2c(CNCc3ccco3)c(C(=O)O)n(Cc3ccc(F)cc3Cl)c2c1 | nt | nt | ? | nt | 2.6µM* | 5%
COc1cc(C(=O)NCCCCc2ccccc2)cc(OC)c1OC | 13 | nt | ? | -2 | 5.8µM* | nt
CCOC(=O)C(C)/C(C)=N\Nc1ccc([N+](=O)[O-])cc1[N+](=O)[O-] (stereo not drawn) | ? | -27 | ? | 20 | ? | 9%
COc1ccc(/C=C2/C(=O)ON=C2c2ccccc2)cc1OC | 0 | -2 | ? | -102* | 15µM* | -5%
CCCCCN1C=CC(=C2C(=O)c3ccccc3C2=O)C=C1 | -1 | nt | 13µM* | -18 | ? | -2%
Cc1ccc(C)c(-c2ccc(=O)n(Cc3cccc(Br)c3)n2)c1 | 4 | 0 | -18% | -98* | ? | nt
Cc1cc(C)n2nc(SCCCC(=O)c3ccccc3)nc2n1 | 13 | 0 | 6% | 17 | -21% | 5%
C[N+](C)(C)CCCN1C(=O)CCCC1=O | 7 | 2 | -7% | 13 | -6% | 4%
CCc1ccc(S(=O)(=O)NCc2ccc(N3CCN(C)CC3)cc2)cc1 | -2 | 12 | ? | 11 | ? | 3%
COC(=O)Nc1ccc(S(=O)(=O)N2CCCc3ccccc32)cc1 | -1 | 2 | 2.6µM* | 49 | 2.3µM* | 3%
CCN(CC)CCNC(=O)c1cc(-c2ccc(Br)s2)nc2ccccc12 | -2 | nt | 18µM* | ? | 18µM* | 3%
COCN(C#N)c1nc(OC)nc(OC)n1 | 5 | 7 | -10% | 19 | 0% | 4%

Screening results as filed in PubChem.
